Compound activity: PubChem BioAssay, National Center for Advancing Translational Sciences (NCATS)
A selection: hits, their analogues and other compounds. The true share with any hit is near 8%.
HCMV inh = qHTS Assay for inhibitors of the human cytomegalovirus (HCMV); HFF cells, HCMV-luciferase reporter, 72 h; active compounds read low; activity change, negative = inhibition, % at 57.5 µM; 4.5% of 410,000 active; AID 1259415, 2018; in the data active = activity change below about -60%; inconclusive = no clear call, values can overlap the other calls; inactive = above about -39%; also: % is scaled to controls: 0 for no effect and ±100 for the full control effect
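Screen run at 2 compound doses on HFFs infected with reporter HCMV, MOI 1 PFU/cell. Luciferase activity from cell lysates at 72 h post infection gave inhibition relative to buffer-only and Salinomycin wells.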
HCV inhibitor = qHTS Assay for Inhibitors of Hepatitis C Virus (HCV); Huh7.5.1 HCVcc-Cre infection, luciferase reporter, 44 h; Potency, µM (top dose mostly 41.8 µM), without a hit: at the top dose activity change, negative = inhibition, hits mostly inhibitors; 3.4% of 340,000 active; AID 651820, 2012; active = well fitted inhibition curve with a large enough effect; inconclusive = small, poorly fitted or top-dose-only effect, or another doubt; inactive = no such curve, though single readings can be large or run the other way; also: potency is read from the fitted curve at half-maximal effect; % is scaled to controls: 0 for no effect and ±100 for the full control effect
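Seed cells (1,000/well) for 4 h; treat with compound and infect with HCVcc-Cre, moi about 0.5. Incubate 44 h, then detect luciferase activity.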
MARV entry inh = qHTS for inhibitors of binding or entry into cells for Marburg Virus. Marburg virus pseudotyped entry inhibition, cell reporter. Potency, µM (doses to about 37.8 µM), for the others: at the top dose activity change, negative = inhibition, usual class: inhibitors. 1.8% of 300,000 active; calls by dose curve; tested in HEK293 cells; also: potency is read from the fitted curve at half-maximal effect; % is scaled to controls: 0 for no effect and ±100 for the full control effect
SARS PLP yeast = qHTS of Yeast-based Assay for SARS-CoV PLP. 0.19% of 330,000 active. S. cerevisiae expressing SARS-CoV PLpro, growth rescue. Potency, µM (highest dose often 32.9 µM), for inactives: at the highest dose activity, positive = growth rescue, most hits filed as activators; calls by dose curve; also: potency is read from the fitted curve at half-maximal effect; 0% is about no effect; nearly all actives have a fitted effect of over 55% in size
FMDV inh = High Throughput Screening for Foot and Mouth Disease Virus Antivirals; FMDV antiviral cell-based qHTS; Potency, µM (series often up to 57.9 µM), for inactives: at the highest dose activity change, negative = inhibition, actives largely listed as inhibitors; 1.2% of 410,000 active; AID 1159524, 2015; calls by dose curve; tested in HEK293T cells; also: read-out not given here; potency is read from the fitted curve at half-maximal effect; % is scaled to controls: 0 for no effect and ±100 for the full control effect; nearly all actives have a fitted effect of over 45% in size
LASV entry inh = qHTS for Inhibitors of binding or entry into cells for Lassa Virus; Lassa virus pseudotype entry inhibition, cell reporter; Potency, µM (highest dose often 37.9 µM), inactives show at the top dose activity change, negative = inhibition, most hits filed as inhibitors; 1.2% of 300,000 active; calls by dose curve; tested in HEK293 cells; also: potency is read from the fitted curve at half-maximal effect; % is scaled to controls: 0 for no effect and ±100 for the full control effect; nearly all actives have a fitted effect of over 50% in size
The depositor's hits bear a star; ? = inconclusive; nt = not tested or not shown; [ ] = remark or other dose.

SMILES | HCMV inh | HCV inhibitor | MARV entry inh | SARS PLP yeast | FMDV inh | LASV entry inh
CC(=O)c1cccc(NS(=O)(=O)c2cc3c(cc2C)n(C)c(=O)c(=O)n3C)c1 | -12 | nt | nt | nt | 7% | 24%[46.1 µM]
Cc1ncc2c(c1CNS(=O)(=O)N(C)C)CCN(C(=O)/C=C/c1ccccc1F)C2 | nt | nt | nt | nt | -4% | nt
COc1ccc(S(=O)(=O)N2CCOC2CNC(=O)C(=O)NCCCN2CCCC2=O)cc1OC (stereo not drawn) | -14 | nt | nt | nt | -17% | nt
COc1ccc(C(=O)Nc2cc3c4c(c2)CC(=O)N4CCC3)c(OC)c1 | nt | 4µM* | 9% | -6% | 80% | ?
CN(c1cccc(NC(=O)CN(c2cccc(Cl)c2)S(=O)(=O)c2ccccc2)c1)S(C)(=O)=O | ? | 11µM* | ? | 2% | 0% | ?
CC(=O)N(C(C)=O)c1ncnc2c1c(-c1ccc(Cl)cc1)nn2C(C)(C)C | ? | ? | ? | 1% | ? | 16µM*
C/C(=N\NC(=O)c1cc(C)nc2ccccc12)c1ccccn1 | -114* | 2.8µM* | nt | -2% | -26% | nt
Nc1nnc(SCC(=O)OCC(=O)c2ccccc2Br)s1 | -31 | 4% | 0%[46.1 µM] | 0% | -13% | 3%
O=S(=O)(CCSc1ccc(C(F)(F)F)cn1)c1ccccc1 | -60* | -3% | nt | 0% | 14% | nt
CCCCOCCCNc1ncnc2c1[nH]c1ccccc12 | ? | 8.9µM* | 5.2µM* | -9% | 11µM* | ?
Cc1ccc(S(=O)(=O)c2nc(-c3cccc(Br)c3)oc2N2CCCCCC2)cc1 | 9 | nt | -2%[46.1 µM] | nt | 20% | -23%[46.1 µM]
Cc1ccc(/C=C/c2nc3ccccc3n2S(=O)(=O)c2cccc(Cl)c2)cc1 | -82* | nt | nt | nt | -96% | ?
Cc1ccc(S(=O)(=O)N(C)C)cc1NC(=O)c1cc(C(C)(C)C)nn1Cc1ccccc1 | -25 | 5.6µM* | nt | -1% | ? | nt
Cc1ccc(Oc2nnc(-c3ccccc3)c3ccccc23)cc1 | -37 | 35µM* | 5% | 2% | 3% | 0%
COc1cc(/C=N/NS(=O)(=O)c2ccc(C)cc2)ccc1OCc1ccc(C(=O)O)cc1 | 2 | 13% | ? | -2% | -37% | 6.3µM*
O=C(NCCc1cccs1)c1ccc(Cn2c(SCc3ccc(F)cc3)nc3cccnc32)cc1 | 46 | nt | -2%[46.1 µM] | nt | -1% | nt
CC(=O)Nc1ccc(C(=O)N/N=C/c2cc(Br)cc(Br)c2O)cc1 | -8 | -8% | 10µM* | 0% | -14% | ?
COc1ccc(S(=O)(=O)NCc2ccccn2)cc1NC(=O)c1ccc(Cl)cc1 | -30 | ? | ? | 7% | 14% | ?
O=C1CC(c2ccccc2Cl)c2c(sc3c(=O)[nH]c(CCl)nc23)N1 (stereo not drawn) | nt | nt | nt | -1% | nt | nt
Brc1ccccc1CN1CCC(N2CCCCC2)CC1 | -1 | 4µM* | -23% | 9% | -9% | ?
Cc1ccc(NC(=O)N2CCC(CN3CCCCC3)CC2)c(Cl)c1 | 1 | nt | nt | nt | -2% | 19%[46.1 µM]
COc1ccc(-c2csc(C(C)(O)c3cccnc3)n2)cc1 (stereo not drawn) | -69* | nt | nt | nt | 0% | nt
CCCSc1nc(-n2ncc(C#N)c2N)c2c3c(sc2n1)CCC(C)C3 (stereo not drawn) | -7 | 14µM* | ? | -5% | -19% | 2%
COc1cc(OC)cc(C(=O)O/N=C(\N)c2ccccn2)c1 | -61* | ? | nt | -1% | -1% | nt
O=C(c1cc2nc(-c3ccccc3)cc(-c3ccccc3)n2n1)N1CCN(C(=O)c2ccco2)CC1 | -9 | 14µM* | ? | -9% | -3% | ?
SMILES | HCMV inh | HCV inhibitor | MARV entry inh | SARS PLP yeast | FMDV inh | LASV entry inh
COc1cccc(-c2ccc(NC(=O)C3CCCN(CCCn4cccn4)C3)cc2)c1 (stereo not drawn) | -29 | ? | ? | -1% | 35µM* | ?
CCC(C)NCCCOc1ccc(Cl)cc1C(C)(C)C (stereo not drawn) | -10 | -26% | ? | 1% | -2% | 8%
Cc1ccc2c(=O)cc(C(=O)Nc3sc4c(c3C(=O)NCc3ccccc3)CCCC4)oc2c1C | 7 | nt | 12%[46.1 µM] | nt | -19% | 5%[46.1 µM]
COc1ccc(S(=O)(=O)N2CCCCCC2)cc1NC(=O)CN(C)Cc1ccc2c(c1)OCO2 | ? | 11µM* | nt | 0% | -15% | nt
O=C(OCc1ccccc1F)c1cc([N+](=O)[O-])ccc1N1CCOCC1 | 9 | 10µM* | ? | -2% | -19% | -5%
CCOC(=O)C1CCN(CC(=O)NC(=O)NC2CCCCC2)CC1 | -23 | 8% | -13% | 4% | -10% | -3%
COC(=O)c1c[nH]c2c1-c1cc(C(=O)OCc3ccccc3)n(S(=O)(=O)c3ccc(C)cc3)c1C(=O)C2=O | 112 | ? | -16% | nt | 7.9µM* | ?
CCOc1ccccc1NC(=O)CCc1c(C)nc2c3cccnc3nn2c1C | -5 | nt | 4%[46.1 µM] | nt | -14% | -28%[46.1 µM]
Cc1ccc(-c2ccc(CCC(=O)O)n2-c2ccc(C(C)C)cc2)cc1 | 6 | nt | 5%[46.1 µM] | nt | -11% | -16%[46.1 µM]
CCC(C(=O)NCc1ccc(OC)c(OC)c1)n1nc(C)c2c(C)n(-c3ccc(C)cc3)nc2c1=O (stereo not drawn) | -74* | nt | nt | nt | ? | ?
COc1ccc(OC)c(NS(=O)(=O)c2ccc(Cl)nc2)c1 | 0 | 15% | -9% | -1% | 0% | 14%
O=C(CCSc1nc(-c2ccco2)cc(C(F)(F)F)n1)NCc1ccccn1 | -5 | 11µM* | -13% | 2% | -20% | 1%
O=C(O)CCSc1ncnc2sc(-c3ccccc3)cc12 | ? | 8% | ? | 1% | ? | ?
O=S(=O)(c1ccc2ccccc2c1)N1CCN(c2ccc(O)cc2)CC1 | -66* | ? | nt | -12% | 29% | nt
Cc1ccc(C)c(C(=O)NCCN(C)C)c1 | 60 | 1% | 9% | 1% | 8% | -2%
CCOc1ccc(NC(=O)CN(C)C(=O)c2ccc(NC3CC3)c([N+](=O)[O-])c2)cc1OCC | 11 | 11µM* | -19%[46.1 µM] | 2% | -8% | -9%
CCC(=O)N(Cc1ccco1)c1nc(-c2ccc(OC)cc2)cs1 | -7 | ? | -23% | 8% | -3% | ?
CCN(CC)c1ccc(C(=O)OCC(=O)NC2CCCCC2C)cc1 (stereo not drawn) | -10 | -23% | -3%[46.1 µM] | 8% | -21% | -21%
COc1ccc(C(=O)Nc2cccc3c2CCCC3)c(OC)c1 | -32 | 32µM* | 5%[46.1 µM] | nt | 30% | -1%
Cc1[nH]ccc2cc3nc4ccccc4c3cc12 | -72* | nt | nt | nt | -20% | nt
Cc1ccc(S(=O)(=O)C(CNC(=O)c2c(F)cccc2F)c2ccco2)cc1 (stereo not drawn) | 37 | nt | nt | nt | 27% | 26%[46.1 µM]
CCCCCCCCOC(=O)c1c(CSC(=N)N)n(C)c2cc(Br)c(OC(C)=O)cc12 | -92* | 11µM* | nt | -4% | ? | nt
